Measurements from PubChem BioAssay AID1159580 (chemical genetic matrix, 2015).
Values joined by “and” are separate entries in the source; they are usually repeats but may differ in a detail not shown here. Equal values may be shown once. Among all 5,500 compounds or so, about 2,000 (36%) were called active. About 18% were inconclusive and are not listed. Rule as the data show it: active = normalized growth mostly below about 0.91 (no sharp cut-off); inconclusive = no clear call, values can overlap the other calls; inactive = mostly above about 0.92. This is one part of the list.

Assay: chemical genetic growth profiling, strain panel (AID 1159580);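 also: tested at 20 µM; growth read once vehicle control cultures reached saturation at 30 °C; 1 = growth at the plate median or of vehicle wells; lower values mean less growth of the strain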
Conditions: S. cerevisiae deletion strains, growth OD

Measured: normalized growth

Cn1c(=O)c2c(ncn2C)n(C)c1=O
inactive: locus YAL013W, strain DEP1, active compounds read low 0.997 | locus YAL021C, strain ccr4, active compounds read low 1.01 | locus YAL026C, strain drs2, active compounds read low 0.975 | locus YAL030W, strain snc1, active compounds read low 0.97 | locus YAL040C, strain CLN3, active compounds read low 1.02 | locus YBL061C, strain skt5, active compounds read low 0.962 | locus YBR009C, strain hhf1, active compounds read low 0.94 | locus YBR021W, strain FUR4, active compounds read low 1.01 | locus YBR023C, strain chs3, active compounds read low 0.978 | locus YBR171W, strain sec66, active compounds read low 0.94 | locus YBR229C, strain ROT2, active compounds read low 0.998 | locus YBR231C, strain swc5, active compounds read low 0.989 | locus YBR279W, strain paf1, active compounds read low 0.982 | locus YCL011C, strain gbp2, active compounds read low 0.922 | locus YCL016C, strain dcc1, active compounds read low 0.936 | locus YCL029C, strain bik1, active compounds read low 1.02 | locus YCL061C, strain MRC1 (second series), active compounds read low 1.01 | locus YCL061C, strain MRC1, active compounds read low 0.98 | locus YCL069W, strain vba3, active compounds read low 0.973 | locus YCR088W, strain abp1, active compounds read low 0.983 | locus YDL005C, strain med2, active compounds read low 0.99 | locus YDL035C, strain GPR1, active compounds read low 1.02 | locus YDL040C, strain nat1, active compounds read low 0.987 | locus YDL074C, strain BRE1, active compounds read low 1.03 | locus YDL101C, strain DUN1, active compounds read low 0.999 | locus YDL134C, strain PPH21, active compounds read low 0.992 | locus YDL185W, strain tfp1, active compounds read low 1.02 | locus YDL192W, strain arf1, active compounds read low 1 | locus YDR001C, strain nth1, active compounds read low 0.966 | locus YDR069C, strain doa4, active compounds read low 0.961 | locus YDR101C, strain arx1, active compounds read low 1.04 | locus YDR137W, strain rgp1, active compounds read low 0.943 | locus YDR150W, strain NUM1, active compounds read low 0.998 | locus YDR159W, strain sac3, active compounds read low 0.961 | locus YDR162C, strain NBP2, active compounds read low 0.998 | locus YDR195W, strain ref2 0.99 | locus YDR297W, strain sur2, active compounds read low 0.98 | locus YDR318W, strain mcm21, active compounds read low 0.99 | locus YDR334W, strain swr1, active compounds read low 0.914 | locus YDR335W, strain msn5, active compounds read low 0.969 | locus YDR363W, strain ESC2, active compounds read low 0.985 | locus YDR388W, active compounds read low 1 | locus YDR392W, strain spt3, active compounds read low 0.942 | locus YDR502C, strain sam2, active compounds read low 1.01 | locus YEL003W, strain gim4, active compounds read low 0.979 | locus YEL037C, strain rad23, active compounds read low 0.972 | locus YEL061C, strain CIN8 (second series), active compounds read low 0.977 | locus YEL061C, strain CIN8, active compounds read low 0.996 | locus YER002W, strain NOP16, active compounds read low 1.01 | locus YER015W, strain faa2, active compounds read low 0.971 | locus YER016W, strain bim1, active compounds read low 0.948 | locus YER110C, active compounds read low 1.01 | locus YER111C, strain swi4, active compounds read low 0.949 | locus YER155C, strain BEM2 (second series), active compounds read low 1 | locus YER155C, strain BEM2, active compounds read low 0.994 | locus YER167W, strain BCK2, active compounds read low 1 | locus YFR010W, strain ubp6, active compounds read low 0.96 | locus YGL078C, strain dbp3, active compounds read low 1.02 | locus YGL086W, strain mad1, active compounds read low 1.01 | locus YGL167C, strain pmr1, active compounds read low 0.945 | locus YGL173C, strain kem1, active compounds read low 0.938 | locus YGL227W, strain vid30, active compounds read low 0.97 | locus YGL240W, strain doc1, active compounds read low 0.987 | locus YGL248W, strain PDE1, active compounds read low 1 | locus YGL253W, strain hxk2, active compounds read low 0.982 | locus YGR078C, strain PAC10, active compounds read low 0.995 and 0.992 | locus YGR135W, strain pre9, active compounds read low 0.999 | locus YGR229C, strain SMI1, active compounds read low 0.995 | locus YGR252W, strain gcn5, active compounds read low 1.01 | locus YHR013C, strain ard1, active compounds read low 0.947 | locus YHR027C, strain rpn1, active compounds read low 0.932 | locus YHR030C, strain SLT2, active compounds read low 1 and 1.02 | locus YHR079C, strain IRE1 (second series), active compounds read low 1.01 | locus YHR079C, strain IRE1, active compounds read low 0.993 | locus YHR094C, strain hxt1, active compounds read low 1.01 | locus YHR129C, strain ARP1, active compounds read low 0.996 | locus YHR142W, strain chs7, active compounds read low 0.899 | locus YHR200W, strain rpn10, active compounds read low 1.02 | locus YIL066C, strain RNR3, active compounds read low 1.01 | locus YIL073C, strain SPO22, active compounds read low 1.04 | locus YIL125W, strain kgd1, active compounds read low 1.01 | locus YIR030C, strain dcg1, active compounds read low 0.999 | locus YJL092W, strain hpr5, active compounds read low 0.956 | locus YJL095W, strain BCK1 (second series), active compounds read low 0.967 | locus YJL095W, strain BCK1, active compounds read low 0.985 and 1.04 | locus YJL115W, strain asf1, active compounds read low 0.939 | locus YJL129C, strain trk1, active compounds read low 0.95 | locus YJL134W, strain LCB3, active compounds read low 1 | locus YJL154C, strain vps35, active compounds read low 0.976 | locus YJL164C, strain tpk1, active compounds read low 0.964 | locus YJL166W, strain qcr8, active compounds read low 0.977 | locus YJL168C, strain set2, active compounds read low 0.997 | locus YJL187C, strain SWE1 (second series), active compounds read low 1.01 | locus YJL187C, strain SWE1, active compounds read low 0.966
